In PubChem BioAssay (EPA / NIEHS):
Inconclusive results are not listed. Calls of active or inactive are those of the source. The calls were made as follows: active = hit-call score of the fitted dose curve at least 0.9, where 1 is the maximum; inconclusive = response in the unintended direction; inactive = score below 0.9.

These molecules were tested against Estrogen receptor (Homo sapiens) (UniProt P03372) (assay: ATG_ERa_TRANS: Attagene TRANS-FACTORIAL HepG2 Assay for human Estrogen Receptor alpha (ERa) (AID 2282970)). Settings: HepG2 Attagene TRANS ERa GAL4 reporter, mRNA.
Chain of Estrogen receptor (Homo sapiens) (P03372 whole entry, looked up, the tested form may be a part): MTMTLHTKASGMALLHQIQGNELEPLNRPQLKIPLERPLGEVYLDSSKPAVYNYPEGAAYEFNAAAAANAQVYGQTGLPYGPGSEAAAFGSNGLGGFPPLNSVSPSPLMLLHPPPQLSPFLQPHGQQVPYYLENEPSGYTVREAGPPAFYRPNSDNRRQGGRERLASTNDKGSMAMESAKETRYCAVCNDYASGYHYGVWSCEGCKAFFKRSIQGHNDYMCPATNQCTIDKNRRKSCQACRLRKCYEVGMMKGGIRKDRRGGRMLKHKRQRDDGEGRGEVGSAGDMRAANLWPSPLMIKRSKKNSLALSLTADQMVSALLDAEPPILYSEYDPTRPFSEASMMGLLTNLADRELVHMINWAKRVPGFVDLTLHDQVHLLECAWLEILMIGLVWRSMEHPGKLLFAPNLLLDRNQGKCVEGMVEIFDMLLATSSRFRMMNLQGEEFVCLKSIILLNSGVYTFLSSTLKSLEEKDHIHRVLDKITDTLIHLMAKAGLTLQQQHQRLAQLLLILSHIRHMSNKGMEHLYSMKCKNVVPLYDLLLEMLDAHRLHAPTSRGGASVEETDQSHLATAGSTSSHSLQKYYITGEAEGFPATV
Experimental: ATG_TRANS is a cell-based, multiplexed-readout assay that uses HepG2, a human liver cell line, with measurements taken at 24 hours after chemical dosing in a 24-well plate.ATG_ERa_TRANS is one of 30 assay component(s) measured or calculated from the ATG_TRANS assay. It is designed to make measurements of mRNA induction, a form of inducible reporter, as detected with fluorescence intensity signals by Reverse transcription polymerase chain reaction (RT-PCR) and Capillary electrophoresis technology.Data from the assay component ATG_ERa_TRANS was analyzed into 1 assay endpoint. This assay endpoint, ATG_ERa_TRANS, was analyzed in the positive analysis fitting direction relative to DMSO as the negative control and baseline of activity. Using a type of inducible reporter, measures of mRNA for gain-of-signal activity can be used to understand the reporter gene at the transcription factor-level as they relate to the gene ESR1. Furthermore, this assay endpoint can be referred to as a primary readout, because this assay has produced multiple assay endpoints where this one serves a reporter gene function. To generalize the intended target to other relatable targets, this assay endpoint is annotated to the nuclear receptor intended target family, where the subfamily is steroidal.
Human liver HepG2 cells are transiently transfected with multiple reporter transcription units (MRTUs) in 6-well plates using FuGene 6 reagent (Roche; 3 ml FuGene/1 mg DNA). The MRTU constructs are regulated by a cis-regulating element (promoter). […] A major difference between the CIS and TRANS system is that in CIS activities of endogenous TFs are measured, whereas the TRANS assay evaluates changes in activities of exogenous, chimeric NR-Gal4 proteins. […] At the end of 24 hour incubation, total RNA was isolated using TriZol reagent (Invitrogen). The isolated RNA is then reverse-transcribed using oligo(dT) primer and Mo-MLV reverse transcriptase (Invitrogen) with DNAse I (Ambion) treatment for 30 min. The one-tenth of the produced cDNA was amplified by PCR using Taq DNA polymerase (Invitrogen) and two reporter sequence-specific primers. The PCR products were fluorescently labeled by primer extension with 6-arboxyfluorescein (6-FAM) 5'-labeled reporter sequence-specific primer (2 min at 95 C, 20 s at 68 C and 10 min at 72 C) and these products were digested with 5U of HpaI (New England Biolabs) for 2h at 37 C. […] The raw capillary electrophoresis data was processed using Attagraph software (Attagene).
CC(C)=CCCC(C)CCOC(=O)C(C)C (stereo not given) was tested, and the outcome was “inactive”.
In the case of CN(C)Cc1ccccc1O, the outcome is reported as “inactive”.
With Nc1cc(Cl)c(N)c(Cl)c1 the outcome was “inactive”.
O=C(O)C(F)(F)C(F)(F)C(F)(F)C(F)(F)F was tested, and the outcome was “inactive”.
In the case of C=CC(F)(F)C(F)(F)C(F)(F)C(F)(F)C(F)(F)C(F)(F)C(F)(F)C(F)(F)C=C, the AC50 is reported as 2.76 µM (active).
In the case of Cc1ccc(S(=O)(=O)NCl)cc1, the outcome is reported as “inactive”.
FC(F)(F)C(F)(F)C(F)(F)C(F)(F)C(F)(F)C(F)(F)C(F)(F)C(F)(F)CCS was tested, and the outcome was “inactive”.
With FC(F)(F)C(F)(F)C(F)(F)C(F)(F)CCI the AC50 was 13.6 µM (active).
For CCC(=O)OCCc1ccccc1, the outcome was “inactive”.
In the case of CNC(=S)NC, the AC50 is reported as 25.9 µM (active).
OCC(F)(F)C(F)(F)C(F)(F)C(F)F was tested, and the outcome was “inactive”.
In the case of CS(C)(=O)=O, the outcome is reported as “inactive”.
CCCCOCCOCCOC(=O)CCCCC(=O)OCCOCCOCCCC was tested, and the outcome was “inactive”.
For FC(F)(F)C(F)(F)C(F)(F)C(F)(F)C(F)(F)C(F)(F)C(F)(F)Br, the outcome was “inactive”.
For FC(F)(F)C(F)(F)C(F)(F)C(F)(F)C(F)(F)C(F)(F)C(F)(F)C(F)(F)F, the outcome was “inactive”.
With FC(F)(F)C(F)(F)C(F)(F)CI the outcome was “inactive”.
With O=C(O)C(F)(F)C(F)(F)F the outcome was “inactive”.
For CCCCCCCCC(F)(F)C(F)(F)C(F)(F)C(F)(F)C(F)(F)C(F)(F)F, the outcome was “inactive”.
For CCc1c(Br)c(Br)c(Br)c(Br)c1Br, the outcome was “inactive”.
With C=CC(F)(F)C(F)(F)C(F)(F)C(F)(F)C(F)(F)C(F)(F)C(F)(F)C(F)(F)F the outcome was “inactive”.
For C1COCCN1, the outcome was “inactive”.
O=C(CC(=O)C(F)(F)C(F)(F)F)C(F)(F)F was tested, and the outcome was “inactive”.
CCCCCCCOC(=O)c1ccccc1C(=O)OCCCCCCC was tested, and the outcome was “inactive”.
In the case of O=C(Cl)C(F)(F)C(F)(F)C(F)(F)C(F)(F)C(F)(F)C(F)(F)C(F)(F)C(F)(F)F, the AC50 is reported as 25.5 µM (active).
In the case of O=S(=O)(OCCOC(F)(F)F)C(F)(F)F, the outcome is reported as “inactive”.
Cc1ccc(S(=O)(=O)OCC(F)(F)C(F)(F)C(F)(F)C(F)(F)C(F)(F)C(F)F)cc1 was tested, and the outcome was “inactive”.
NC(=O)C(F)(F)C(F)(F)C(F)(F)C(F)(F)F was tested, and the outcome was “inactive”.
In the case of O=P(O)(O)OCCC(F)(F)C(F)(F)C(F)(F)C(F)(F)C(F)(F)C(F)(F)F, the AC50 is reported as 10.4 µM (active).
With FC(F)(F)C(F)(F)C(F)(F)N(C(F)(F)C(F)(F)C(F)(F)F)C(F)(F)C(F)(F)C(F)(F)F the outcome was “inactive”.
For Nc1ccc(S(=O)(=O)Nc2nccs2)cc1, the outcome was “inactive”.
In the case of O=C(OCCOCCOCCOC(=O)c1ccccc1)c1ccccc1, the AC50 is reported as 2 µM (active).
For FC(F)(F)C(F)(F)C(F)(F)C(F)(F)C(F)(F)C(F)(F)C(F)(F)I, the AC50 was 3.7 µM (active).
For COC(=O)C1CCC(C(=O)OC)CC1 (stereo not given), the outcome was “inactive”.
In the case of CCO[Si](CCC(F)(F)C(F)(F)C(F)(F)C(F)(F)C(F)(F)C(F)(F)F)(OCC)OCC, the outcome is reported as “inactive”.
CCCCCCOC(=O)c1ccccc1O was tested, and the AC50 was 92.5 µM (active).
With CCc1ccc(C(c2ccc(CC)cc2)C(Cl)Cl)cc1 the AC50 was 7.49 µM (active).
For CC(C)(C)C(=O)CC(=O)C(F)(F)C(F)(F)C(F)(F)F, the outcome was “inactive”.
In the case of FC1CC(F)(F)C(F)(F)C1(F)F (stereo not given), the outcome is reported as “inactive”.
In the case of O=C(O)C=C(C(F)(F)F)C(F)(F)F, the outcome is reported as “inactive”.
With CC/C=C\CCOC(C)=O the outcome was “inactive”.
